# From PubChem
# Many of the other results were omitted from the sample, so hits are more common in it than they were.
# LmPK inhibitor: blocks Leishmania mexicana pyruvate kinase activity. Q27686. purified LmPK, Kinase-Glo ATP luminescence, 1 h. Potency, µM (titrated, usually from 57.5 µM), for inactives: at the highest dose activity change, negative = inhibition, usual class: inhibitors. actives 0.37% (n = 290,000); further: potency means the concentration at half of the fitted maximal effect; on the % scale 0 is the no-effect control and ±100 the full control effect
#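 Kinase-Glo luminescence read after 1 h RT reaction of 0.1 nM LmPK with 0.5 mM PEP and 0.1 mM ADP. Activity scaled between uninhibited and enzyme-free controls.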
# RE007 growth inh: less growth of the S. pombe RE007 Vpr strain; S. pombe RE007 Vpr strain, BacTiter-Glo ATP luminescence, 24 h; Potency, µM (titrated, usually from 92.2 µM), for the others: at the top dose activity change, negative = less growth, actives largely listed as inhibitors; actives 0.21% (n = 360,000); active means well fitted falling curve with a large enough effect; inconclusive means small, poorly fitted or top-dose-only effect; inactive means no such curve, though single readings can be large or run the other way; further: potency means the concentration at half of the fitted maximal effect; on the % scale 0 is the no-effect control and ±100 the full control effect; nearly all actives have a fitted effect of over 50% in size
#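 Fission yeast RE007 carrying one integrated HIV-1 vpr copy, seeded at OD 0.01 in PMG+AL medium with 23 nL pinned compound. Grown 24 h at 30 degrees; viability read by BacTiter-Glo luminescence after 5 min.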
# CHX counter: counter-screen hit for Shiga toxin inhibitors, cycloheximide. cell reporter, cycloheximide protein synthesis inhibition counterscreen. max response, %. actives 12% (n = 300,000). AID 2314; in the data active means max response mostly above about 13%, no sharp cut-off; inactive means mostly below about 14%; further: read at 38.3 µM for the half of the compounds with a filed dose; 0% is about no effect
# Tb PYK inh: blocks Trypanosoma brucei pyruvate kinase | TbPYK enzyme, Kinase-Glo Plus ATP luminescence, 45 min | Potency, µM (top dose mostly 76.8 µM), without a hit: top-dose activity, negative = inhibition, most hits filed as inhibitors | actives 0.12% (n = 410,000) | AID 624173; further: potency means the concentration at half of the fitted maximal effect; on the % scale 0 is the no-effect control and ±100 the full control effect; nearly all actives have a fitted effect of over 50% in size
#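 Enzyme and substrate buffer are dispensed first and compound is pin-transferred. ADP at 130 uM final then starts the reaction, which runs 45 min at room temperature. Detection reagent is added for 10 min before luminescence is imaged.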
# Giardia FBPA inh-1: Giardia lamblia aldolase inhibition; purified Giardia FBPA; actives 0.71% (n = 290,000); Potency, µM (doses to about 59.6 µM), inactives show at the top dose activity, negative = inhibition, actives largely listed as inhibitors; AID 2451; further: potency means the concentration at half of the fitted maximal effect; on the % scale 0 is the no-effect control and ±100 the full control effect; nearly all actives have a fitted effect of over 55% in size
# Target sequence (A8B2U2 whole entry, looked up): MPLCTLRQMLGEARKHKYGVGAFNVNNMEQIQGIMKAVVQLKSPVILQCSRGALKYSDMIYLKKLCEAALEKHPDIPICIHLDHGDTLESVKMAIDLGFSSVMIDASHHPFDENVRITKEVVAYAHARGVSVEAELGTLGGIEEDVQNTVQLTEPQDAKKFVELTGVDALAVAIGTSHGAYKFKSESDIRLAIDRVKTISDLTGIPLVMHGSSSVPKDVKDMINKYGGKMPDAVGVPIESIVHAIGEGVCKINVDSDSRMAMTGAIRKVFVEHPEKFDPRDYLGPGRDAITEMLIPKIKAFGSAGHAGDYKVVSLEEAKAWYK
#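 40 nM FBPA preincubated 10 min at RT with compound (up to 57.5 uM final), then substrate plus GAPDH/TPI/NAD/arsenate coupling and diaphorase/resazurin added. Fluorescence read after 20 min at RT, 525/598 nm.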
# Shiga toxin inh: Shiga toxin inhibition; AID 2315; Vero cells, Shiga toxin protein synthesis inhibition reporter; actives 9.2% (n = 290,000); inhibition, % at 38.7 µM; in the data active means inhibition mostly above about 28%, no sharp cut-off; inactive means mostly below about 43%; further: 0% is about no effect
# Giardia growth: inhibitors of Giardia lamblia growth; shares compounds with Giardia FBPA inh-1; Giardia lamblia trophozoite growth inhibition; Potency, µM (series often up to 57.5 µM), inactives show at the highest dose activity change, negative = inhibition, most hits filed as inhibitors; actives 5% (n = 1,500); AID 2785;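 further: potency means the concentration at half of the fitted maximal effect; trophozoites exposed to compound for 48 h at 37 °C; on the % scale 0 is the no-effect control and ±100 the full control effect; nearly all actives have a fitted effect of over 70% in size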
# Mammal cell tox: mammalian cytotoxicity of Giardia aldolase inhibitor hits | mammalian cell viability counter-screen, qHTS | shares compounds with Giardia FBPA inh-1 | AID 2786 | Potency, µM (top dose mostly 57.5 µM), without a hit: at the highest dose viability change, negative = toxicity, usual class: inhibitors | actives 4% (n = 1,500);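 further: Chinese hamster ovary cells used as mammalian cytotoxicity surrogate; viability measured as cellular ATP by luminescence; potency means the concentration at half of the fitted maximal effect; compound exposure lasted 48 h before reading; on the % scale 0 is the no-effect control and ±100 the full control effect; nearly all actives have a fitted effect of over 60% in size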
# Giardia FBPA inh-2: confirmation of Giardia fructose-bisphosphate aldolase inhibitors. Potency, µM (top dose mostly 57.5 µM), inactives show top-dose activity change, negative = inhibition, most hits filed as inhibitors. actives 5% (n = 1,500). shares compounds with Giardia FBPA inh-1. purified Giardia aldolase enzyme activity, qHTS; further: potency means the concentration at half of the fitted maximal effect; on the % scale 0 is the no-effect control and ±100 the full control effect; nearly all actives have a fitted effect of over 45% in size
# Rabbit FBPA inh: blocks rabbit muscle aldolase in Giardia aldolase selectivity test | shares compounds with Giardia FBPA inh-1 | Rabbit muscle FBPA enzyme inhibition, selectivity counter-screen | Potency, µM (titrated, usually from 57.5 µM), for the others: at the top dose activity, negative = inhibition, most hits filed as inhibitors | actives 4% (n = 1,500) | AID 2794; further: potency means the concentration at half of the fitted maximal effect; on the % scale 0 is the no-effect control and ±100 the full control effect; nearly all actives have a fitted effect of over 60% in size
# GAPDH coupling: counter-screen for Giardia aldolase inhibitors: GAPDH coupling enzyme | GAPDH coupling enzyme counterscreen, biochemical, qHTS | Potency, µM (doses to about 57.5 µM), inactives show at the top dose activity change, negative = inhibition, actives largely listed as inhibitors | actives 6% (n = 1,500) | shares compounds with Giardia FBPA inh-1; further: potency means the concentration at half of the fitted maximal effect; on the % scale 0 is the no-effect control and ±100 the full control effect; nearly all actives have a fitted effect of over 55% in size
# * = called active by the depositor; u = inconclusive; x = no result shown; [ ] = dose if it differs, or a comment. Unless noted, the call rests on the fitted dose curve; in most records, active means well fitted curve in the direction sought with a large enough effect; inconclusive means small, poorly fitted or top-dose-only effect, or another doubt; inactive means no such curve, though single readings can be large; an effect the other way counts as inactive or inconclusive.
SMILES,LmPK inhibitor,RE007 growth inh,CHX counter,Tb PYK inh,Giardia FBPA inh-1,Shiga toxin inh,Giardia growth,Mammal cell tox,Giardia FBPA inh-2,Rabbit FBPA inh,GAPDH coupling
COc1ccc(CCN(C)C(=O)C2CCCN(C3CCN(Cc4ccccc4)CC3)C2)cc1OC (stereo not given),-3.3%,-6.3%,-3.0,7.7%,17.8µM*,-7.6,u,-0.4%,-5.7%,-5.6%,6.0%
COc1cc(S(=O)(=O)NCCN2CCOCC2)ccc1-n1cnnn1,-9.8%,2.0%,1.2,5.0%,17.7µM*,46.9,4.1%[10.4 µM],3.3%,-1.1%,13.0%,4.9%
CCOc1ccc(C(C)=O)cc1Cc1c(O)[nH]c(=S)[nH]c1=O,-8.2%,1.5%,0.3,-26.8%,22.4µM*,-19.1,-16.0%,1.1%,-8.3%,1.5%,-16.4%
COC(=O)c1ccc(NC(=O)CN2CCN(CC#N)CC2)cc1,0.5%,3.4%,1.7,1.8%,25.1µM*,2.8,-5.4%[38.3 µM],13.7%,1.3%,-1.7%,1.6%
Cc1cc(C=C2C(=O)N(C)C(=S)N(C)C2=O)c(C)n1-c1cccnc1,0.3%,x,0.5,u,3.15µM*,9.7,-29.4%,6.5%,-12.4%,-6.7%,-29.1%
O=C(CSc1ccccc1)Nc1nnc(C2CC2)s1,-6.5%,4.7%,-1.2,-4.5%,14.1µM*,0.4,u,9.0%,0.8%,9.0%,6.8%
CC(C)C[C@H](NC(=O)[C@@H]1CCCN1C(=O)[C@H](CO)NC(=O)[C@H](Cc1ccccc1)NC(=O)CNC(=O)[C@@H]1CCCN1C(=O)[C@@H]1CCCN1C(=O)[C@@H](N)CCCN=C(N)N)C(=O)O,x,x,-6.0,x,7.2%,-2.6,x,x,x,x,x
CCN1CCC2(CC1)N=C(c1ccc(F)cc1)C(=S)N2,-19.4%,7.5%,5.4,-8.8%,12.6µM*,30.0,-18.3%,-0.5%,-0.7%,4.0%,7.3%
CN(Cc1ccccc1)C(=O)COc1ccccc1Cl,-10.6%,16.2%,4.5,-3.9%,-5.1%,-4.7,x,x,x,x,x
Cc1cccc(/C=N/NC(=O)C[n+]2ccccc2)c1,x,20.4%,x,7.5%,x,x,x,x,x,x,x
COC(=O)c1c(-c2ccc(OC)c(OC)c2)csc1N,3.9%,-11.0%,-0.9,12.1%,17.7µM*,-10.7,-29.7%,-12.6%,u,-13.3%,-11.7%
O=C1NC(C(=O)O)=CC(c2ccc([N+](=O)[O-])cc2)N1 (stereo not given),0.7%,2.3%,-2.9,-5.7%,17.7µM*,-4.2,25.3%,19.8%,-9.6%,-12.3%,0.6%
CCCCN1CCc2[nH]c(=S)[nH]c(=O)c2C1,-2.7%,20.2%,-2.1,-10.0%,15.8µM*,-14.6,u,-2.7%,4.8%,-2.9%,2.2%
Cc1ccccc1C(=O)NNC(=S)NC(=O)c1ccccc1,3.1%,u,16.9*,-19.4%,u,27.8*,-10.6%[38.3 µM],-27.0%,12.8%,4.3%,1.5%
COc1ccc(O[C@H]2C=C[C@@H](c3ccccc3)O[C@H]2COC(=O)CC/C(C)=N\O[C@@H](C)c2cn([C@H]3COC[C@H]3O)nn2)cc1,x,x,x,x,-1.5%[12.9 µM],x,x,x,x,x,x
CC(=O)Nc1nonc1NC(=O)CSc1nc2ccccc2o1,7.4%,1.2%,4.8,-6.3%,-6.6%,-1.9,x,x,x,x,x
Cc1ccc(CN2CCC(N3CC(C)OC(C)C3)CC2)cc1 (stereo not given),-5.5%,-5.2%,-1.3,5.4%,15.8µM*,-9.0,u,4.7%,3.0%,5.4%,1.3%
Cc1cc(C)c(O)c(N)c1,1.8%,x,-2.2,x,19.9µM*,-3.6,-5.4%[10.4 µM],4.8%,u,u,-27.8%
